Screening results: PubChem, several laboratories
This is a sample that favours compounds with a hit; in the whole collection about 1.5% have one here.
GALR2 antag: GALR2 antagonists in receptor-expressing cells, primary screen; actives 0.39% (n = 140,000); Galanin receptor type 2 (Homo sapiens), O43603; antagonist mode; inhibition, % at 4 µM; AID 828, 2007; in the data active means inhibition above about 27%;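 further: cells stimulated with galanin 1-16 at roughly its EC80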
Target sequence (O43603 whole entry, looked up): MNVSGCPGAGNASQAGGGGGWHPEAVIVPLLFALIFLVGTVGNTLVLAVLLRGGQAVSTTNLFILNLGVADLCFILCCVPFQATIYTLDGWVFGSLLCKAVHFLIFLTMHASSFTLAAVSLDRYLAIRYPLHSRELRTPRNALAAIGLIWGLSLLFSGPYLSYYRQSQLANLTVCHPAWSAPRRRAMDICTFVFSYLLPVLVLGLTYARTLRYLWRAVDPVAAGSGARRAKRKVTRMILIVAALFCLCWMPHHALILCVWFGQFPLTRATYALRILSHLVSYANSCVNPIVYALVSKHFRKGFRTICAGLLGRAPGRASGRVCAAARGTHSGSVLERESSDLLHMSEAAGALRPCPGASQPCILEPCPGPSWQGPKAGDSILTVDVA
GALR2 agonist: GALR2 receptor agonists, primary screen, cell-based | Galanin receptor type 2 (Homo sapiens), O43603 | GALR2-expressing cells, agonist activation read-out | activation, % (concentration not given with the values) | actives 0.48% (n = 140,000); in the data active means activation above about 5%, passing the limit was not always enough
S1P2 antag: human S1P2 receptor antagonists, primary screen, cell-based. Sphingosine 1-phosphate receptor 2 (Homo sapiens), O95136. cell-based S1P2 antagonist assay, inhibition at 5 uM. inhibition, % at 5 µM. actives 0.21% (n = 97,000). AID 736, 2007; in the data active means inhibition above about 45%;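 further: CRE beta-lactamase reporter cells expressing human S1P2 stimulated with S1P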
S1P2 ag: S1P2 receptor agonists, primary screen, cell-based | Sphingosine 1-phosphate receptor 2 (Homo sapiens), O95136 | AID 729, 2007 | activation, % at 4.5 µM | actives 0.46% (n = 97,000) | S1P2-expressing cell line, agonist reporter read-out; in the data active means activation above about 16%
CD11b adhes enh: enhancers of CD11b/CD18 adhesion to fibrinogen, primary screen, K562 cells, luminescence; Integrin beta-2 (Homo sapiens) + Integrin alpha-M (Homo sapiens), P05107+P11215; activation, % at 10 µM; ATPlite luminescence; actives 0.07% (n = 93,000);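 active means 10 µM primary screen giving 50% or more activity, confirmed by 40% or more on retest at that dose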
CD11b adhes inh: inhibitors of CD11b/CD18 adhesion to fibrinogen, primary screen, K562 cells, luminescence | ATPlite luminescence; Mn2+ added to activate the integrin | inhibition, % at 10 µM | actives 0.54% (n = 93,000) | AID 1497, 2009;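 active means primary inhibition of 50% or more at 10 µM, then 40% or more on retest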
Numbers stand for hits; - = inactive; . = not tested or not shown.

SMILES	GALR2 antag	GALR2 agonist	S1P2 antag	S1P2 ag	CD11b adhes enh	CD11b adhes inh
COc1cc(/C=N/NC(=O)c2cc(-c3cccn3C)n[nH]2)cc(OC)c1OC	-	-	-	-	-	-
COC(=O)c1cc(Cl)c(NC(=O)c2cc3ccccc3o2)cc1OC	-	-	-	-	.	.
O=C(CC(Nc1ccc(F)cc1)C(=O)OCC(=O)c1cccs1)c1ccccc1 (stereo unspecified)	-	-	.	.	-	-
O=C(NNC(=S)Nc1cccc2ccccc12)c1cccc(Br)c1	-	-	-	-	-	88.6
Cc1ccccc1-n1c(SCC(=O)NCc2cccs2)nc2ccccc2c1=O	-	-	.	.	-	-
Cc1cc2oc(=O)cc(Cn3nnc(-c4ccc(Cl)cc4)n3)c2cc1C(C)C	-	-	.	.	-	-
Cc1nc(Cl)c2c(n1)NC1=C(O2)C(=O)CCC1	-	-	.	.	.	.
O=C(COC(=O)C12CC3CC(CC(C3)C1)C2)Nc1nc2c(F)c(F)c(F)cc2s1	-	-	.	.	.	.
C=CCc1cc(/C=C2/NC(=O)N(CC)C2=O)cc(OCC)c1OCc1ccc(C(=O)O)cc1	-	-	.	.	.	.
CCCn1nc([N+](=O)[O-])c(C(C#N)c2nc3ccccc3s2)c(Cl)c1=O (stereo unspecified)	-	-	-	-	-	95.3
Cc1ccc2nc(N3CC(=O)Nc4ccccc43)nc(-c3ccccc3)c2c1	-	-	.	.	-	-
Cc1cccc(C)c1OCc1nnc(SCC(=O)Nc2nccs2)n1-c1ccccc1	-	6.5	-	-	-	-
O=C(CCn1c(=O)oc2ccccc21)Nc1ccccc1	-	7.9	-	-	-	-
COc1ccc(Cc2nc(C(=O)Nc3ccc(F)cc3)cs2)cc1	-	-	-	-	-	82.2
COc1cc(-c2nc(S(=O)(=O)c3ccc(Cl)cc3)c(N3CCOCC3)o2)cc(OC)c1OC	-	-	-	-	-	-
O=C(Oc1cc2oc(=O)c3c(c2cc1Cl)CCCC3)c1cccs1	-	-	.	.	-	53.0
CCOc1cc(C(=S)N2CCOCC2)ccc1OS(=O)(=O)c1ccc(NC(C)=O)cc1	-	-	-	-	-	88.1
Cc1noc(C)c1COC(=O)CCCc1c[nH]c2ccccc12	-	-	.	.	-	-
COCCCNC(=O)c1c(N)n(/N=C/c2cccs2)c2nc3ccccc3nc12	-	20.4	.	.	-	-
CCCCOc1ccc(C(=O)Nc2ccncc2)cc1	-	-	-	-	-	96.1
COc1cc(CN(C)Cc2ccccc2)cc(OC)c1O	-	-	-	-	-	87.0
COc1ccc(C2=CC(c3ccc(Cl)cc3)n3cnnc3N2)cc1OC (stereo unspecified)	38.2	-	.	.	-	-
C/C(CC(=O)Nc1ccc(F)cc1)=N\NC(=O)COc1ccccc1	-	-	.	.	.	.
Cc1cccc(C(=O)c2cnc3ccccc3c2-c2ccccc2)c1	-	-	-	-	-	58.6
CCOC(=O)COn1c(=O)c[n+]([O-])c2ccccc21	-	-	-	-	-	-
SMILES	GALR2 antag	GALR2 agonist	S1P2 antag	S1P2 ag	CD11b adhes enh	CD11b adhes inh
Cc1nn(-c2ccccc2)c(Cl)c1/C=C1\SC(=S)NC1=O	-	-	-	-	-	101.4
CCOC(=O)/C(C#N)=C1\CCCN1CC(N)=S	-	-	.	.	.	.
CCOC(=O)c1ccc(NC(=O)CN2C(=O)CCC2=O)cc1	-	-	-	-	.	.
Cc1ccc(C)c(C(=O)Cn2ncc(Cl)c(Cl)c2=O)c1	-	-	-	-	-	-
CCC(C)(C)NC(=O)c1ccc2c(c1)S(=O)(=O)c1ccccc1C2=O	-	-	-	22.7	-	-
Nc1c(C(=O)NCc2ccc3c(c2)OCO3)c2nc3ccccc3nc2n1CCCN1CCOCC1	-	32.1	-	41.1	-	-
O=C(NNC(=S)NC1CCCCC1)c1sc2ccccc2c1Cl	-	-	.	.	.	.
Cc1nn(-c2ccccc2)c(Cl)c1/C=C1/C(=N)N2N=C(C(C)C)SC2=NC1=O	-	-	.	.	.	.
COc1ccccc1CNC(=O)c1c(N)n(CCCN2CCOCC2)c2nc3ccccc3nc12	-	28.1	-	58.4	-	-
CCCOc1ccc(CN(CCC#N)C(=S)NC(=O)c2ccccc2)cc1	-	-	.	.	.	.
CCOC(=O)N1CCN(C(=O)CSCC(=O)Nc2nc(-c3ccc(-c4ccccc4)cc3)cs2)CC1	-	-	86.8	-	-	-
Cc1ccccc1NC(=O)CC(O)(C(F)(F)F)C(F)(F)F	-	-	-	-	-	-
COc1ccc(OCCCC(=O)Nc2cc([N+](=O)[O-])ccc2C)cc1	-	-	-	-	-	-
COc1cc(-c2nc(S(=O)(=O)c3ccc(C)cc3)c(N3CCOCC3)o2)cc(OC)c1OC	-	-	-	18.0	-	-
CC1CCCN(CCCCOc2cccc(Br)c2)C1 (stereo unspecified)	-	-	.	.	.	.
C=CCn1c(N)c(C(=O)Nc2ccccc2)c2nc3ccccc3nc21	-	8.1	.	.	-	-
CCCCc1ccc(NC(=O)COc2ccc(C(=O)Nc3ccccc3C)cc2)cc1	-	5.8	.	.	-	-
COc1ccc(N/N=C(/C)c2cnnc(-c3ccccc3)n2)cc1	-	-	.	.	.	.
O=C(CSc1nc2ccccc2o1)N1CCN(S(=O)(=O)c2ccc3ccccc3c2)CC1	-	-	.	.	.	.
COc1cc(C2C3=C(Nc4ncnn42)c2ccccc2CC3)cc(OC)c1OC (stereo unspecified)	34.6	5.0	-	-	-	-
C=CCn1c2ccccc2c2nnc(SCN3C(=O)c4ccccc4C3=O)nc21	-	-	-	20.5	.	.
COc1ccc(Cc2nc(C(=O)Nc3ccccc3)cs2)cc1	-	-	-	-	-	88.3
COCCNC(=O)c1c(N)n(CCCn2ccnc2)c2nc3ccccc3nc12	-	-	-	18.1	-	-
COc1cccc(-c2ccc(SCC(=O)N3CCc4ccccc43)nn2)c1	-	-	.	.	-	-
Cc1ccc(-c2cc(C(F)F)n3ncc(C(=O)Nc4ccc(S(=O)(=O)Nc5ccccc5C)cc4)c3n2)cc1	-	-	-	-	.	.
SMILES	GALR2 antag	GALR2 agonist	S1P2 antag	S1P2 ag	CD11b adhes enh	CD11b adhes inh
O=C(NCC1(c2ccccc2)CCCC1)C(=O)N1CCOCC1	-	-	-	75.0	.	.
CCc1nc(C)cn1S(=O)(=O)c1cc(C)c(OC)c(C)c1C	-	-	-	-	-	79.9
CO/N=C/c1ccc(Sc2ccccc2N)c([N+](=O)[O-])c1	-	-	-	17.3	-	-
Cc1cc(/C=N/n2cnnc2)c(C)n1-c1ccc(Cl)cc1	-	-	.	.	.	.
C/C(=N/NC(=O)c1ccc2c(c1)OCO2)c1cccc(NC(=O)C(C)(C)C)c1	-	-	-	41.1	-	-
CN1/C(=C\C(=O)c2ccco2)C(C)(C)c2ccccc21	-	-	-	17.6	-	-
CCOc1ccc2ccccc2c1/C=N/NC(=O)CNC(=O)Cc1ccccc1	-	-	.	.	.	.
COCCNC(=O)c1c(N)n(-c2ccccc2)c2nc3ccccc3nc12	-	4.9	-	-	-	-
